# Results filed as inconclusive are left out. Where a call stands in place of a potency, no number is given. Calls of active or inactive are those of the source. Unless noted, calls come from the whole dose curve.
# How the values were obtained:
# [1] = qHTS for Inhibitors of the Functional Ribonucleoprotein Complex (vRNP) of Lassa (LASV) Arenavirus: LASV Primary Screen - GLuc reporter signal (AID 1347082; calls by dose curve; tested in HEK293 reporter line; note: nearly all actives have a fitted effect of over 60% in size; note: potency is the fitted concentration of half-maximal effect)
# [2] = molecular target: Nucleoprotein (Lymphocytic choriomeningitis virus (strain Armstrong)) (UniProt P09992); assay: qHTS for Inhibitors of the Functional Ribonucleoprotein Complex (vRNP) of Lymphocytic Choriomeningitis Arenaviruses (LCMV): LCMV Primary Screen - GLuc reporter signal (AID 1347086); note: nearly all actives have a fitted effect of over 70% in size
# [3] = molecular target: Alpha-galactosidase (Coffea arabica) (UniProt Q42656); assay: Counterscreen for Glucocerebrosidase Inhibitors: qHTS Assay for Coffee Bean alpha-Galactosidase at pH 4.5 (AID 957; active = well fitted curve in the direction sought with a large enough effect; an effect the other way counts as inactive or inconclusive)
# In short: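 AC50 values derive from Hill-equation modeling of concentration-response data, normalized to no-enzyme and full-activity controls. The pH 4.5 citrate assay used 2 nM coffee bean enzyme and 80 uM fluorogenic substrate for 20 min.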
# [4] = molecular target: Alpha-galactosidase (Coffea arabica) (UniProt Q42656); assay: Counterscreen for Glucocerebrosidase Inhibitors: qHTS Assay for Coffee Bean alpha-Galactosidase at pH 5.9 (AID 998; active = well fitted curve in the direction sought with a large enough effect; an effect the other way counts as inactive or inconclusive)
# In short: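 Green coffee bean enzyme (2 nM) with 4-methylumbelliferyl alpha-D-galactopyranoside (80 uM) in 50 mM citric acid, 0.005% Tween-20, pH 5.9, 20 min at room temperature; compounds 0.7 nM–77 uM. Stopped at pH 10, fluorescence Ex365/Em440; Hill-fit AC50.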
# [5] = Inducers of the Endoplasmic Reticulum Stress Response (ERSR) in human glioma: Validation (AID 504836; active = well fitted curve in the direction sought with a large enough effect; an effect the other way counts as inactive or inconclusive)
# In short: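 Stably transfected U87-MG glioma cells carrying a GRP78-based luciferase sensor; 16 h compound incubation. Luminescence end-point read 10 min after Bright-Glo addition at room temperature.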
# [6] = molecular target: Bile acid receptor (Homo sapiens) (UniProt Q96RI1); assay: qHTS assay for small molecule agonists of farnesoid X receptor signaling (AID 588527); settings: HEK293T FXR-UAS-bla, beta-lactamase ratio, 16 h; activation: stronger effect = higher value
# In short: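 Read-out: beta-lactamase reporter fluorescence with CCF4 substrate in GeneBLAzer FXR-UAS-bla HEK293T cells, after 16 h compound exposure at 37 C. Response scaled between DMSO basal (0%) and chenodeoxycholic acid at 100 uM (100%).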
# [7] = molecular target: Peroxisome proliferator-activated receptor delta (Homo sapiens) (UniProt Q03181); assay: qHTS assay for small molecule agonists of peroxisome proliferator-activated receptor delta signaling (AID 588534)
# In short: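 Reporter cells were plated and held 5 hrs at 37 C before compounds were added. After 18 hrs at 37 C, CCF4 dye was loaded for 2 hrs at RT and fluorescence measured.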
# [8] = qHTS for Inhibitors of the Functional Ribonucleoprotein Complex (vRNP) of Lymphocytic Choriomeningitis Arenaviruses (LCMV): Viability assay - alamar blue signal for LCMV Primary Screen (AID 1347085; calls by dose curve; tested in HEK293 reporter line; note: nearly all actives have a fitted effect of over 80% in size; note: potency is the fitted concentration of half-maximal effect)
# [9] = Primary qHTS for inhibitors of SARS-S pseudo-typed particle cell entry (AID 1479145); note: nearly all actives have a fitted effect of over 45% in size; note: potency is the fitted concentration of half-maximal effect
# [10] = Primary qHTS for Huh7 cytotoxicity: counterscreen for inhibitors of MERS-S pseudotyped particle cell entry (AID 1479147); settings: outcome: dose series up to 57.1 µM unless noted
# [11] = Primary qHTS for Vero E6 cytotoxicity: counterscreen for inhibitors of SARS-S pseudo-typed particle cell entry (AID 1479150); settings: outcome: dose series up to 57.1 µM unless noted
# [12] = Cytotoxicity counterscreen for inhibitors of SARS-CoV-2 cell entry (AID 1645845); note: nearly all actives have a fitted effect of over 50% in size
# In short: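 HEK293-ACE2 cells (Expi293F stably expressing human ACE2) seeded overnight, then compound for 1 h plus 48 h at 37C. Viability as ATP content by luminescence; normalized to wells with cells and media-only wells.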
# [13] = Primary qHTS to identify inhibitors of SARS-CoV-2 cell entry (AID 1645846); settings: activity change, negative = inhibition: at 57.1 µM (top of the series) unless noted; note: nearly all actives have a fitted effect of over 45% in size; note: potency is the fitted concentration of half-maximal effect
# In short: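 Inhibition of spike-mediated entry was scored in human ACE2-transfected Expi293F cells. Particles were MLV-pseudotyped with Wuhan-Hu-1 S carrying a 19-aa C-terminal deletion; signal was luciferase after two days, scaled between spike PP and fusion-protein-free PP.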
# [14] = VSVG counterscreen qHTS to identify inhibitors of SARS-CoV-2 cell entry (AID 1645847); note: nearly all actives have a fitted effect of over 65% in size; note: potency is the fitted concentration of half-maximal effect
# In short: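 Luminescence from a luciferase reporter, normalised to bald particle and VSV-G pseudotyped particle wells, is the read-out. Cells are HEK293 expressing human ACE2, exposed to compound 1 h before a 48 h particle infection at 37 °C.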
# [15] = Confirmatory qHTS to identify inhibitors of SARS-CoV-2 cell entry (AID 1645844); note: nearly all actives have a fitted effect of over 45% in size; note: potency is the fitted concentration of half-maximal effect
# In short: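 HEK293-ACE2 cells were pretreated 1 h with compound, then infected with MLV-based pseudoparticles bearing C-terminally truncated Wuhan-Hu-1 spike for 48 h at 37C; luciferase luminescence normalized to spike PP and bald PP wells.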
# [16] = qHTS Assay for Lipid Storage Modulators (AID 1519); settings: Drosophila S3 cells, BODIPY lipid droplet/cell ratio, laser cytometry, cells loaded with oleic acid
# In short: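 Cells seeded at 5,000 per well were treated with compounds over a concentration series and loaded with oleic acid (400 uM, as added). Lipid droplet fluorescence (488 nm excitation, 500-530 nm channel) was read by laser-scanning cytometry and normalized to 20 uM Triacsin C.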
# [17] = qHTS profiling of the MIPE4 collection as inhibitors of Plasmodium falciparum (3D7) proliferation (AID 743344; call rule not given here); settings: P. falciparum 3D7 in erythrocytes, SYBR Green DNA fluorescence, 72 h; at 28.5 µM (top of the series) unless noted
# In short: (§1)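 Erythrocytes infected with P. falciparum (0.3% parasitemia, 2.5% hematocrit) incubated with compounds 72 h at 37 C, 5% CO2. Lysis with saponin/Triton buffer containing SYBR Green I, overnight at room temperature in the dark; DNA fluorescence (485/535 nm) normalised to 0.29 uM artemisinin and DMSO.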
# [18] = qHTS profiling of the MIPE4 collection as inhibitors of Plasmodium falciparum (DD2) proliferation (AID 743345; call rule not given here); settings: P. falciparum Dd2 in erythrocytes, SYBR Green DNA, 72 h; at 28.5 µM (top of the series) unless noted
# In short: as §1
# [19] = qHTS profiling of the MIPE4 collection as inhibitors of Plasmodium falciparum (DD2) proliferation (Rep 2) (AID 743346; call rule not given here); settings: P. falciparum Dd2 in erythrocytes, SYBR Green DNA, 72 h; at 28.5 µM (top of the series) unless noted
# In short: as §1
# [20] = Primary qHTS for inhibitors of MERS-S pseudo-typed particle cell entry (AID 1479149); note: nearly all actives have a fitted effect of over 60% in size
# [21] = Validation screen for inhibitors of Lassa infection (AID 463096)
# Nucleoprotein (Lymphocytic choriomeningitis virus (strain Armstrong)), sequence (P09992 whole entry, looked up): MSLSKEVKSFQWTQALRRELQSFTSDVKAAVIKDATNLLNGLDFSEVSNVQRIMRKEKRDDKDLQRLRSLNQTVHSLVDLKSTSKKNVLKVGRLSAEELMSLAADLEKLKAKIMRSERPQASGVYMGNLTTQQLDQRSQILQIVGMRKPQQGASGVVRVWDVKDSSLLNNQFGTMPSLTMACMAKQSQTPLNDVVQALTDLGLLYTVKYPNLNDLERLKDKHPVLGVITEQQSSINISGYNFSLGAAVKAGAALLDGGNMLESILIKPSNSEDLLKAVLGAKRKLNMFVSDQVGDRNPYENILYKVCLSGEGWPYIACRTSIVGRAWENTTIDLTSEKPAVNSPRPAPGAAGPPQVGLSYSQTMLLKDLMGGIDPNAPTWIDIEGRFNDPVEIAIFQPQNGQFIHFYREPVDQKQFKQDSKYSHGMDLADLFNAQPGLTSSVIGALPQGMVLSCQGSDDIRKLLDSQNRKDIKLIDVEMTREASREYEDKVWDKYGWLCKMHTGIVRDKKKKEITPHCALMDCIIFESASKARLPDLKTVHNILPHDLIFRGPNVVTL
# Alpha-galactosidase (Coffea arabica), sequence (Q42656 whole entry, looked up): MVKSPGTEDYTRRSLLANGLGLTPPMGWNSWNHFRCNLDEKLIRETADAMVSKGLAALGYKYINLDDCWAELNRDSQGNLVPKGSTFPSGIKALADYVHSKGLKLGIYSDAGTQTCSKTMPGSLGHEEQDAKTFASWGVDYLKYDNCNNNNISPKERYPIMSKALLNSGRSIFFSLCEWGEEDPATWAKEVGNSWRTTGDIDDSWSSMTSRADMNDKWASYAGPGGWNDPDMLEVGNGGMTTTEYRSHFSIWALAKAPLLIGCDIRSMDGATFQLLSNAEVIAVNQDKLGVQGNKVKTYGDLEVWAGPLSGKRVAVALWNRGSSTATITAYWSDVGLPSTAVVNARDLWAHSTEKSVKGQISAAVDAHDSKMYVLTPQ
# Peroxisome proliferator-activated receptor delta (Homo sapiens), sequence (Q03181 whole entry, looked up): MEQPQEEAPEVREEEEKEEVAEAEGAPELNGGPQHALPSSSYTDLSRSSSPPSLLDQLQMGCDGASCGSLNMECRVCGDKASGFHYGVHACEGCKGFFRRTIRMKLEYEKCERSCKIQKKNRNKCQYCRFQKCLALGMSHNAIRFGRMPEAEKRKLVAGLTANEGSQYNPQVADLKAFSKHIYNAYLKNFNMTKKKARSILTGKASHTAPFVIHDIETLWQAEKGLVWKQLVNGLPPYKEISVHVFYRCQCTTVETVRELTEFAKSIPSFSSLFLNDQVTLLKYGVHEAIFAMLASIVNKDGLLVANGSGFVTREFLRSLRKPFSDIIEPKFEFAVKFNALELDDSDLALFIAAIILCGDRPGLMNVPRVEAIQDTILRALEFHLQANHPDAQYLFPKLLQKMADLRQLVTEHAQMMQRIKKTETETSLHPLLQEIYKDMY
# Bile acid receptor (Homo sapiens), sequence (Q96RI1 whole entry, looked up): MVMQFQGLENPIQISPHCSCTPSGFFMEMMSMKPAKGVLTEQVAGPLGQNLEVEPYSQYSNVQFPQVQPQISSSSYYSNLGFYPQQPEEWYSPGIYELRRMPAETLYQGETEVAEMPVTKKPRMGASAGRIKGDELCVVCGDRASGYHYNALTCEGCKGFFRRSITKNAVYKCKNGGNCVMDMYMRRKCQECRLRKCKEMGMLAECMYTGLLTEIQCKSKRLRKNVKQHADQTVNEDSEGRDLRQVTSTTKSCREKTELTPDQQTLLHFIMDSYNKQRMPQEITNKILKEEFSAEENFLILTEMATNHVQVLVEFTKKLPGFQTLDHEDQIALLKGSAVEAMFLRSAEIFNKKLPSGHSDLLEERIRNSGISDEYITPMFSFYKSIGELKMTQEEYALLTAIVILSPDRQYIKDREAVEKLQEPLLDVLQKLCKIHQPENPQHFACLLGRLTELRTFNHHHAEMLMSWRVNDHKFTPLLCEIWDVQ
smiles,measurement,setting,value
CC[C@H](C)[C@@H]1NC(=O)CNC(=O)c2csc(n2)[C@H](C(C)(C)O)OC(=O)C(C)(C)[C@H](CCCC(C)(Cl)Cl)OC(=O)c2csc1n2,Potency,[1],inactive
same,Potency,[2],inactive
O=C(Nc1ccccc1)c1cc([N+](=O)[O-])ccc1Cl,outcome,[3],inactive
same,outcome,[4],inactive
same,outcome,[5],inactive
same,activation,[6],-1.48% (inactive)
same,Potency,[7],inactive
same,Potency,[1],inactive
same,Potency,[8],inactive
COc1cc2nccc(Oc3ccc(NC(=O)NC4CC4)c(Cl)c3)c2cc1C(N)=O,Potency,[1],inactive
same,Potency,[8],19.3 µM (active)
same,Potency,[9],3.55 µM (active)
same,outcome,[10],inactive
same,outcome,[11],inactive
same,Potency,[12],inactive
same,"activity change, negative = inhibition",[13],-21.3%
same,Potency,[14],19.2 µM (active)
Nc1ncnc2n[nH]c(Nc3ccc(F)cc3)c12,outcome,[5],inactive
same,Potency,[1],inactive
same,Potency,[2],inactive
CCCCOc1ccc(C(=O)Nc2ccc(F)cc2F)cc1,Potency,[1],inactive
same,Potency,[2],inactive
same,Potency,[13],inactive
COc1cc(C)c(Sc2cnc(NC(=O)c3ccc(CNC(C)C(C)C)cc3)s2)cc1C(=O)N1CCN(C(C)=O)CC1 (stereo unspecified),Potency,[1],24.3 µM (active)
same,Potency,[15],9.61 µM (active)
same,"activity change, negative = inhibition",[13],-95.3%
same,Potency,[14],3.83 µM (active)
CC[C@H](C)C(=O)O[C@H]1CCC=C2C=C[C@H](C)[C@H](CC[C@@H]3C[C@@H](O)CC(=O)O3)[C@H]21,outcome,[5],inactive
same,Potency,[1],inactive
same,Potency,[15],inactive
same,Potency,[12],inactive
same,"activity change, negative = inhibition",[13],-51.5%
same,Potency,[14],inactive
Cc1cc(Nc2cc(CN3CCOCC3)c3nc(C)c(Cc4ccc(Cl)cc4F)n3n2)n[nH]1,Potency,[1],inactive
same,Potency,[2],inactive
CC(C(=O)O)c1ccc(-c2ccccc2)c(F)c1 (stereo unspecified),"activity change, negative = inhibition",[16]; at 57.5 µM (top of the series),7.18% (inactive)
same,max response,[16]; measured here: cell count channel max response,15.4%
same,max response,[16]; measured here: lipid channel max response,28.2%
same,"parasite growth, % of DMSO control",[17],86.5%
same,"parasite growth remaining, % of DMSO control (lower = more inhibition)",[18],95.5%
same,"parasite growth, % of control (lower = inhibition)",[19],114%
same,Potency,[1],inactive
same,Potency,[9],inactive
same,outcome,[10],inactive
same,Potency,[20],inactive
same,outcome,[11],inactive
same,Potency,[13],inactive
same,"activity change, negative = inhibition",[13],-16.8%
NC(=O)c1cnc(-c2ccc(C3(N)CCC3)cc2)c(-c2ccccc2)c1,Potency,[1],inactive
same,Potency,[2],inactive
same,Potency,[12],inactive
Cn1cnc(=N)c2[nH]cnc21,Potency,[1],inactive
same,Potency,[2],inactive
same,Potency,[12],inactive
same,"activity change, negative = inhibition",[13],-0.211% [at 114 µM]
O=C(NOCC(O)CO)c1cc(Br)c(F)c(F)c1Nc1ccc(I)cc1F (stereo unspecified),Potency,[1],inactive
same,Potency,[2],inactive
same,Potency,[12],inactive
same,"activity change, negative = inhibition",[13],-16.5%
C[C@@H](N)c1ccc(C(=O)Nc2ccnc3[nH]ccc23)cc1,Potency,[1],inactive
same,Potency,[2],inactive
same,"activity change, negative = inhibition",[13],-95.9%
CC1OC(OC2CC(O)C3(CO)C4C(O)CC5(C)C(C6=CC(=O)OC6)CCC5(O)C4CCC3(O)C2)C(O)C(O)C1O (stereo unspecified),Potency,[1],inactive
same,Potency,[2],inactive
C=C1C([C@@]2(C)C(OC(C)=O)CC(=O)O[C@@](C)(COC(C)=O)C2CC(=O)OC)C(OC=O)C(OC(=O)C(O)C(C)CC)[C@]2(C)C(c3ccoc3)CC(=O)C12O (stereo partly specified),Potency,[1],inactive
same,Potency,[2],inactive
CC(=O)O[C@@]12CO[C@@H]1C[C@H](O)[C@@]1(C)C(=O)[C@H](O)C3=C(C)[C@@H](OC(=O)[C@H](O)[C@@H](NC(=O)c4ccccc4)c4ccccc4)C[C@@](O)([C@@H](OC(=O)c4ccccc4)C12)C3(C)C (stereo partly specified),Potency,[1],inactive
same,Potency,[2],inactive
Cc1ccc(/C=N/NC(=O)c2ccccc2Oc2ccccc2)o1,Potency,[1],inactive
same,Potency,[2],inactive
same,Potency,[12],inactive
same,Potency,[13],inactive
CNC(=O)[C@H](Cc1ccccc1)NC(=O)[C@H](CC(C)C)[C@H](CSc1cccs1)C(=O)NO,Potency,[1],inactive
same,Potency,[2],inactive
same,Potency,[12],inactive
N=c1ccn2c(n1)O[C@H]1[C@@H](O)[C@@H](CO)O[C@H]12,Potency,[1],inactive
same,Potency,[2],inactive
same,Potency,[12],inactive
same,Potency,[13],10 µM (active)
NC(N)=Nc1nc(CSCCC(N)=NS(N)(=O)=O)cs1,Potency,[1],inactive
same,Potency,[2],inactive
c1nc2nc(Nc3ccc(N4CCOCC4)cc3)nc(NC3CCCCC3)c2[nH]1,Potency,[1],inactive
same,Potency,[12],inactive
Nc1ncnc2nc(-c3ccc(N4CCOCC4)nc3)cc(-c3cccc(Br)c3)c12,outcome,[5],inactive
same,Potency,[1],inactive
same,Potency,[2],inactive
same,Potency,[12],inactive
same,"activity change, negative = inhibition",[13],-21.9%
NC(=NCCCCCCN=C(N)N=C(N)Nc1ccc(Cl)cc1)N=C(N)Nc1ccc(Cl)cc1,Potency,[1],inactive
same,Potency,[2],inactive
same,Potency,[13],17.8 µM (active)
O=C(NC1CC1)c1cccc(-c2ccc3c(NC(=O)C4CC4)n[nH]c3c2)c1,Potency,[1],inactive
same,Potency,[15],17.1 µM (active)
same,Potency,[13],7.94 µM (active)
same,Potency,[14],15.2 µM (active)
O=C(O)c1c(Cl)c(Cl)c(Cl)c(Cl)c1-c1c2cc(I)c(=O)c(I)c-2oc2c(I)c(O)c(I)cc12,Potency,[1],inactive
same,Potency,[9],inactive
same,outcome,[10],inactive
same,Potency,[20],inactive
same,Potency,[12],inactive
CN(C)c1nc2c(Br)c(Br)c(Br)c(Br)c2[nH]1,outcome,[3],inactive
same,Potency,[21],inactive
same,outcome,[5],inactive
same,Potency,[1],inactive
same,Potency,[2],inactive
O=C1NC(=O)C(c2ccccc2[N+](=O)[O-])=C1Nc1ccc(O)c(Cl)c1,outcome,[3],inactive
same,outcome,[4],inactive
same,Potency,[21],inactive
same,outcome,[5],inactive
same,Potency,[1],inactive
same,Potency,[2],inactive
same,Potency,[12],inactive
CN(C)CCc1cc2c(c3c1ccc1ccccc13)OCO2,Potency,[1],inactive
same,Potency,[2],inactive
COc1ccc2nc3cc(Cl)ccc3c(Nc3cc(CN4CCCC4)c(O)c(CN4CCCC4)c3)c2n1,Potency,[1],inactive
same,Potency,[2],inactive
